HT1080 IDH1KD tx: qHTS for induction of synthetic lethality in tumor cells producing 2HG: qHTS for the HT-1080-IDH1KD cell line; HT-1080 IDH1 knockdown viability, ATP luminescence, 48 h; Potency, µM (top dose mostly 46.1 µM), without a hit: top-dose activity, negative = toxicity, usual class: cytotoxic; 2% of 360,000 active;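 further: potency means the concentration at half of the fitted maximal effect; 0% = DMSO wells and -100% = cell-free medium wells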
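% activity derives from luminescence (CellTiter-Glo), normalised to DMSO and no-cell wells. HT-1080-IDH1KD cells, 750/well, had 48 h compound exposure at 37 °C.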
HT1080-NT tox: qHTS for induction of synthetic lethality in tumor cells producing 2HG: qHTS for the HT-1080-NT fibrosarcoma cell line; HT-1080-NT fibrosarcoma viability, CellTiter-Glo ATP luminescence, 48 h; AID 686970, 2013; 1.6% of 360,000 active; Potency, µM (series often up to 46.1 µM), inactives show at the top dose activity, negative = less viability, hits mostly cytotoxic;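 further: NT is the 2HG producing partner of a matched IDH1 knockdown line; potency means the concentration at half of the fitted maximal effect; 0% = DMSO-treated cells and -100% = media-only wells without cells; nearly all actives have a fitted effect of over 55% in size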
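Toxicity toward the 2HG-producing NT line was scored as %Activity, normalised to DMSO and no-cell wells, from CellTiter-Glo luminescence after 48 hours' treatment.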
IL-1B inflam inh: qHTS for Inhibitors of Inflammasome Signaling: IL-1-beta AlphaLISA Primary Screen. 4.7% of 360,000 active. THP-1 LPS/ATP IL-1B secretion, AlphaLISA, 16 h; hits give low values. AID 743279, 2014. activity change, % at 57.5 µM; in the data active means activity change below about -50%; inconclusive means mostly about -30% to -49%
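Secreted IL-1B measured by AlphaLISA bead assay after 16 h compound exposure of THP-1 cells; compounds (final up to 57.5 uM) added 1 h before LPS (250 ng/mL) and ATP (1.25 mM) stimulation; lower signal means less secretion.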
DT40 TDP1 no CPT: qHTS for Inhibitors of human tyrosyl-DNA phosphodiesterase 1 (TDP1): qHTS in cells in absence of CPT; DT40 Tdp1-/- hTDP1 cells, no CPT, ATP luminescence, 48 h; Potency, µM (doses to about 46.2 µM), for the others: top-dose activity change, negative = growth inhibition, hits mostly inhibitors; 15% of 420,000 active; AID 686978, 2013; further: potency means the concentration at half of the fitted maximal effect; nearly all actives have a fitted effect of over 55% in size
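Chicken DT40 Tdp1-/- cells complemented with human TDP1, screened without camptothecin (DMSO vehicle only), 400 cells/well. Compounds pin-transferred, cells incubated at 37 °C for at least 48 hr. Growth read as ATP-dependent luminescence (CellTiter-Glo, 30 min at RT).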
TDP1 cell CPT: qHTS for Inhibitors of human tyrosyl-DNA phosphodiesterase 1 (TDP1): qHTS in cells in presence of CPT. chicken DT40 Tdp1-/-;hTDP1 cells + 20 nM CPT, ATP luminescence, 48 h. Potency, µM (titrated, usually from 46.2 µM), for the others: at the top dose activity change, negative = growth inhibition, most hits filed as inhibitors. 12% of 420,000 active; further: potency means the concentration at half of the fitted maximal effect; nearly all actives have a fitted effect of over 55% in size
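Cell growth measured by CellTiter-Glo luminescence after a minimum 48 h, 37 C compound exposure with 20 nM CPT in Tdp1-knockout DT40 cells stably expressing hTDP1, seeded 400/well; qHTS titration format.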
Starred values were filed as active, the others as inactive; ? = inconclusive; / = no result given; [ ] = another dose, or the depositor's remark. The list is not random: actives were taken first. Their share in the collection is about 19%. Unless noted, the call rests on the fitted dose curve; in most records, active means well fitted curve in the direction sought with a large enough effect; inconclusive means small, poorly fitted or top-dose-only effect, or another doubt; inactive means no such curve, though single readings can be large; an effect the other way counts as inactive or inconclusive. Unless noted, on the % scale 0 is the no-effect control and ±100 the full control effect.

SMILES	HT1080 IDH1KD tx	HT1080-NT tox	IL-1B inflam inh	DT40 TDP1 no CPT	TDP1 cell CPT
O=C(NCCc1ccc(Cl)cc1)Nc1ccc(F)cc1	-3.9%	2.5%	-25.9	?	?
CC(=O)c1ccc(-c2ccc(C(=O)NCC(c3ccco3)N(C)C)o2)cc1 (configuration not stated)	-12.8%	-3.0%	-12.4	?	-14.9%
O=C(CSC1=Nc2ccccc2C2=NC(Cc3c[nH]c4ccccc34)C(=O)N12)NC1CCCCC1 (configuration not stated)	-5.9%	-9.3%	-11.5	-24.0%	-18.2%
O=C(CN1CCN(C(=O)c2ccccc2)CC1)Nc1cccc(S(=O)(=O)N2CCCC2)c1	2.4%	8.7%	2.2	?	?
O=[N+]([O-])c1ccccc1CCc1cnc(Cl)s1	4.1%	?	25.6	8.5%	-19.2%
Cc1ccc(NC(=O)CCN2C(=O)c3ccccc3Sc3ncccc32)cc1	-15.1%	-1.3%	22.7	16.4µM*	16.4µM*
CC(=O)c1cccc(NC(=O)c2cccc(S(=O)(=O)N3CCOCC3)c2)c1	4.6%	1.7%	0.0	-20.7%	7.1%
COc1cc(Cl)cc(/C=C/c2ccc3cccc(O)c3n2)c1OC	0.0%	5.4%	34.5	23.1µM*	?
CN(C)CCCN(Cc1ccccc1)C(=S)Nc1ccc(F)c(Cl)c1	?	?	?	18.4µM*	-26.8%
CC(=O)c1cccc(CN(C)CC2CCCN(CCc3ccccc3C)C2)c1 (configuration not stated)	-15.3%	-1.2%	-11.6	?	16.4µM*
CC(C)(C)C(=O)N(Cc1ccc(Cl)cc1)Cc1cccnc1	2.3%	-4.3%	0.0	-22.0%	-19.5%
COc1ccc(-c2nc(NC(=O)c3ccc(OCC(=O)Nc4ccc(F)cc4)c(OC)c3)sc2C)cc1	16.4µM*	18.4µM*	-1.2	18.4µM*	?
N#CNC(=Nc1ccc(Cl)cc1)Oc1ccccc1	-2.5%	-5.1%	-55.2*	?	?
CCN(C(=O)CSc1nnc(-c2cccc(F)c2)n1N)c1c(N)n(Cc2ccccc2)c(=O)[nH]c1=O	0.3%	5.1%	5.0	0.8%	-9.2%
CN1C(=O)NC(c2ccc(C(F)(F)F)cc2)C2=C1CC(C)(C)CC2=O (configuration not stated)	0.7%	-3.2%	-11.0	-14.0%	-8.8%
O=C1c2ccccc2-c2cc(Br)ccc2NC1O (configuration not stated)	-13.6%	0.1%	0.9	?	-20.0%
O=C(c1cc(-c2ccccc2)n[nH]1)N1CCN(S(=O)(=O)c2ccccc2)CC1	8.1%	4.4%	-28.9	?	?
CCCN(CC1CC1)C(=S)NC(=O)c1cc(Br)ccc1Cl	-20.3%	-8.9%	30.7	16.4µM*	?
CCn1c(SCC(=O)OC(C)C)nnc1-c1ccccc1	6.7%	-5.5%	-63.9*	-3.5%	3.8%
Cc1coc2cc3oc(=O)c(CC(=O)N4C[C@H]5C[C@@H](C4)c4cccc(=O)n4C5)c(C)c3cc12	7.0%	-1.2%	4.9	?	-1.9%
Clc1cccc(N2CCN(c3ncnc4c3nc3n4CCCC3)CC2)c1	/	/	/	20.6µM*	16.4µM*
CC1(C(=O)Nc2cccc(Oc3ccccc3)c2)Cc2c(-c3ccccc3)ccnc2O1 (configuration not stated)	?	?	-24.8	?	?
N#Cc1sc2nc(-c3cccs3)cc(-c3ccc(F)cc3)c2c1N	18.9%	0.2%	8.4	-1.4%	15.1%
Cc1ccccc1C(=O)NNC(=O)C1CCN(C(=O)Nc2ccccc2)CC1	-7.8%	-5.5%	12.0	-4.4%	2.1%
O=[N+]([O-])c1ccc2nc(NN=Cc3ccc(O)cc3)sc2c1	29.1µM*	?	-95.5*	?	29.1µM*
SMILES	HT1080 IDH1KD tx	HT1080-NT tox	IL-1B inflam inh	DT40 TDP1 no CPT	TDP1 cell CPT
CCOc1cc(C(=O)N(C)CC(=O)Nc2cccc(F)c2)ccc1OCC(=O)N1CCOCC1	2.2%	3.8%	7.5	3.2%	4.5%
Cc1ccc2c(c1)C(=O)N1[C@H]3c4cc(Cl)ccc4OC[C@@H]3[C@H](c3ccccc3)[C@]1(C)C(=O)N2	?	-25.9%	-29.0	16.4µM*	?
O=C(c1ccc2nc(N3CCOCC3)sc2c1)N1CCC(Cc2ccccc2)CC1	-0.4%	?	-19.6	23.1µM*	?
CCOC(=O)N1CCN(S(=O)(=O)c2ccc(F)c(C(=O)Nc3ccc(C)c(Cl)c3)c2)CC1	-3.0%	-5.1%	-69.7*	20.6µM*	16.4µM*
CCOC(=O)C(NC(C)=O)C(=O)Nc1c(C)cccc1C (configuration not stated)	7.7%	-0.8%	2.4	6.0%	0.2%
COCCN1CCN(C(=O)c2cnn(-c3nccc(-c4ccco4)n3)c2C2CC2)CC1	/	/	/	-3.8%	-0.4%
Cc1ccc(C)c(S(=O)(=O)Nc2cc(SCC(=O)O)c(O)c3ccccc23)c1	18.4µM*	23.1µM*	-98.5*	6.51µM*	5.8µM*
Cc1ccc(S(=O)(=O)Nc2ccccc2C(C(=O)OC(C)(C)C)C(=O)OC(C)(C)C)cc1	-9.9%	-28.1%	-4.4	?	?
CCOC(=O)C1c2cccc(O)c2CCN1C(C)=O (configuration not stated)	9.4%	12.2%	2.4	-2.6%	60.9%
Cc1cc(O)c(NC(=S)NC(=O)c2ccc(-c3ccc(Cl)cc3)o2)cc1C	?	?	-20.3	20.6µM*	?
CC(C)c1ccc(OCC(=O)NC2CC(C)(C)NC(C)(C)C2)c(Br)c1	?	-27.2%	-62.1*	?	?
Cc1ncc(C[n+]2csc(CCOC(=O)CC34CC5CC(CC(C5)C3)C4)c2C)c(N)n1	-12.1%	-14.8%	9.9	?	?
O=C(N/N=C/c1sc(N2CCOCC2)nc1-c1ccccc1)c1ccc(O)cc1	-25.7%	-19.5%	-20.0	?	?
COc1ccccc1/C=C1\SC(N2CCC(C)CC2)=NC1=O	10.6%	6.9%	?	23.1µM*	?
CC1CCN(c2cc(N3CCC(C)CC3)c([N+](=O)[O-])cc2/C=C(\C#N)c2nn(-c3ccccc3)c(N)c2C#N)CC1	-0.8%	3.7%	-7.8	-26.7%	?
O=C1c2cc(S(=O)(=O)NCCO)ccc2-c2ccc(S(=O)(=O)NCCO)cc21	5.8%	-8.2%	-12.8	-16.6%	30.4%

Source: PubChem
